Among the data in PubChem BioAssay (NCI) are growth inhibition values, retold here.

The panel holds about 79,000 compounds, 15% with a hit somewhere; the sample as a whole holds those more often. A number with no mark means an inactive call. The source made the active and inactive calls. No stated cut-off is given here; in the data, active means growth inhibition above about 70%; inactive means the rest.

Experiment [1] can be described thus: NCI Yeast Anticancer Drug Screen. Data for the rad50 strain (AID 155).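 Further: 0% = growth of vehicle-only cultures of the same strain.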 To be noted: S. cerevisiae rad50 strain growth inhibition; at 50.0 µM; stronger effect = higher value. The method in brief:
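Growth of the mutant yeast was measured after compound exposure and referenced to vehicle-treated cultures.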

Experiment [2] in a line: NCI Yeast Anticancer Drug Screen. Data for the mec2-1 strain (AID 157). The following applies: S. cerevisiae mec2-1 strain, at 50.0 µM, stronger effect = higher value. The method in brief:
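Readout is yeast growth inhibition, normalised to vehicle-treated controls, in the mec2-1 strain exposed to compound.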

Experiment [3] is described as follows: NCI Yeast Anticancer Drug Screen. Data for the sgs1 mgt1 strain (AID 161).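 Further: 0% = growth of cultures given vehicle only.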 The following applies: S. cerevisiae sgs1 mgt1 strain, at 50.0 µM, stronger effect = higher value. The method in brief:
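Compounds are added to genetically altered yeast, and growth is compared with cultures given vehicle alone to give percent inhibition.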

Experiment [4] is described as follows: NCI Yeast Anticancer Drug Screen. Data for the cln2 rad14 strain (AID 165).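 Further: 0% = growth equal to vehicle treated cultures.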 To be noted: S. cerevisiae cln2 rad14 strain, at 50.0 µM, stronger effect = higher value. The method in brief:
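Relative to vehicle controls, growth inhibition of compound-treated cln2 rad14 yeast was recorded.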

Experiment [5] in a line: NCI Yeast Anticancer Drug Screen. Data for the bub3 strain (AID 167). The following applies: S. cerevisiae bub3 mutant strain, at 50.0 µM, stronger effect = higher value. The procedure, abridged: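 Whole-cell yeast assay. The mutant strain was incubated with compounds, and growth inhibition was determined by comparison with vehicle-treated cells.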
Experiment [6] is described as follows: NCI Yeast Anticancer Drug Screen. Data for the mlh1 rad18 strain (AID 175). To be noted: S. cerevisiae mlh1 rad18 strain growth inhibition; at 50.0 µM; stronger effect = higher value. The procedure, abridged: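 Test agents were incubated with a yeast strain of defined genotype (DNA damage repair defect). Inhibition of growth was derived by comparison with vehicle-exposed cultures.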

`Cc1ccc(NC(=S)NC2CCCCC2)cc1Cl`: the growth inhibition is -2.4% in experiment [1]; 43% in experiment [2]; 29.4% in experiment [3]; -24.9% in experiment [4]; 42.3% in experiment [5]; 26.6% in experiment [6].

For `CC(=O)NNc1nc(C)c(C(=O)NNC(=O)C(=O)Nc2ccc([N+](=O)[O-])cc2[N+](=O)[O-])s1`, the growth inhibition in experiment [1] was 6.45%; in experiment [2], -5.65%; in experiment [3], -30.9%; in experiment [4], 32.9%; in experiment [5] it was 24.1%; in experiment [6], 14.8%.

On to `N#CC(NCc1cccc(CNC(C#N)c2ccccc2)c1)c1ccccc1` (stereo not given), for which the growth inhibition is -4.8% in experiment [1]; 8.4% in experiment [2]; -28.1% in experiment [3]; -16.4% in experiment [4]; -28.7% in experiment [5]; -19.8% in experiment [6].

In the case of `O=C(Nc1nc(=S)[nH][nH]1)C(=O)C(C(=O)c1ccc2ccccc2c1)C1OC(=O)c2ccccc21` (stereo not given), the growth inhibition in experiment [1] was 28.6%; in experiment [2] it was 23.3%; in experiment [3] it was -6.5%; in experiment [4], -14.3%; in experiment [5] it was 3.75%; in experiment [6], 28.8%.

With `CCOC(=O)CC1(c2ccccc2)OC(=O)c2ccccc21` (stereo not given), the growth inhibition was 9.05% in experiment [1]; 13.2% in experiment [2]; 8.65% in experiment [3]; 4.75% in experiment [4]; 16.9% in experiment [5]; -11.2% in experiment [6].

In the case of `O=c1[nH]cc(C2OCC(O)C(O)C2O)c(=O)[nH]1` (stereo not given), the growth inhibition in experiment [1] is 1.45%; in experiment [2] it was -14.4%; in experiment [3], 0.5%; in experiment [4], 1.95%; in experiment [5], -19.1%; in experiment [6], -32.5%.

On to `CCc1cccc(OC(=O)CCl)c1`, for which the growth inhibition was 3.1% in experiment [1]; 7.5% in experiment [2]; -1.65% in experiment [3]; -24.4% in experiment [4]; -17.8% in experiment [5]; -5.1% in experiment [6].

On to `CCN=C1SCCCS1`, for which the growth inhibition in experiment [1] is -8.8%; in experiment [2] it was -22.8%; in experiment [3], -13.4%; in experiment [4], -19.5%; in experiment [5] it was -15.9%; in experiment [6], -14.8%.

Regarding `CCCCc1cccc2c1OCO2`, the growth inhibition in experiment [1] was -18.6%; in experiment [2], -0.6%; in experiment [3], -7.75%; in experiment [4], -9.75%; in experiment [5], -12.5%; in experiment [6], 36.8%.

Regarding `COc1ccc2c(c1)C1(C)CCCC(C)(C=O)C1CC2` (stereo not given), the growth inhibition in experiment [1] was 5.5%; in experiment [2] it was -2.75%; in experiment [3] it was -3.65%; in experiment [4] it was -1.25%; in experiment [5], 10.4%; in experiment [6], 4.75%.

On to `Cc1ccc(N=Nc2c(O)c(C(=O)O)cc3ccccc23)c(S(=O)(=O)O)c1`, for which the growth inhibition is 12.3% in experiment [1]; -8.35% in experiment [2]; -7.5% in experiment [3]; -45.2% in experiment [4]; 5.9% in experiment [5]; 26.4% in experiment [6].

Turning to `O=[N+]([O-])c1ccc(N=Nc2c(S(=O)(=O)O)cc3cc(S(=O)(=O)O)ccc3c2O)c([N+](=O)[O-])c1`, the growth inhibition was 24.3% in experiment [1]; 0.9% in experiment [2]; 30.9% in experiment [3]; 31.3% in experiment [4]; 32.1% in experiment [5]; 20.2% in experiment [6].

`CC(=N\[O-])/C(C)=N/O.CC(=N\[O-])/C(C)=N/O.CCCc1ccncc1.[Cl-].[Cl-].[Rh+3]`: the growth inhibition in experiment [1] was -9.2%; in experiment [2] it was -34%; in experiment [3], -29.4%; in experiment [4], 13.7%; in experiment [5], -44.6%; in experiment [6], 3.9%.

For `CCOC(=O)CC1CCC(CCCCC2CCC(CC(=O)OCC)CC2)CC1` (stereo not given), the growth inhibition in experiment [1] is 76% (active); in experiment [2] it was 44.5%; in experiment [3], 80% (active); in experiment [4], 57.4%; in experiment [5] it was 22.2%; in experiment [6] it was 45.2%.

Regarding `CCOc1c(N=Nc2ccc(Cl)cc2Cl)c(C)nn1C(N)=S`, the growth inhibition in experiment [1] was -16.2%; in experiment [2] it was 0.15%; in experiment [3], 11.1%; in experiment [4] it was -43.8%; in experiment [5], -24.2%; in experiment [6], 17.5%.

Turning to `O=C(OCc1ccccc1)c1ccccc1O`, the growth inhibition was 39.1% in experiment [1]; 16.1% in experiment [2]; 46.1% in experiment [3]; -16.1% in experiment [4]; 22.8% in experiment [5]; 57.5% in experiment [6].

`O=C(O)C1CCCCC1C(=O)Nc1cccc2ccccc12` (stereo not given): the growth inhibition in experiment [1] is 6.65%; in experiment [2], -2.8%; in experiment [3], -4.3%; in experiment [4] it was -7.95%; in experiment [5], 24.4%; in experiment [6] it was -39.5%.

Consider `COc1ccccc1NC(=O)CC(=O)n1nc(-c2ccccc2)c(N=Nc2ccccc2[N+](=O)[O-])c1-c1ccccc1`, for which the growth inhibition in experiment [1] was -0.4%; in experiment [2], -15.5%; in experiment [3] it was 27.9%; in experiment [4] it was 0.5%; in experiment [5] it was 25.3%; in experiment [6], 15.5%.

For `O=C1OC2(c3ccc(O)cc3Oc3cc(O)ccc32)c2ccccc21`, the growth inhibition in experiment [1] is 6.6%; in experiment [2] it was 0.55%; in experiment [3] it was 10.2%; in experiment [4] it was 26.7%; in experiment [5], -0.05%; in experiment [6], -1.2%.

On to `O=[N+]([O-])c1ccc(Cc2ncnc3c2ncn3C2OC(CO)C(O)C2O)cc1` (stereo not given), for which the growth inhibition is 5.1% in experiment [1]; -13.2% in experiment [2]; -16.4% in experiment [3]; -0.95% in experiment [4]; 2.15% in experiment [5]; -18.9% in experiment [6].
